# PP5 inh: PP5 (human) phosphatase inhibition; inhibition, % at 6.7 µM; purified PP5c, OMFP substrate fluorescence; P53041; 320,000 compounds, 0.18% hits;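 active = inhibition above the campaign's mean inhibition across all tested compounds plus 3 SD, cut at about 9.5% in these data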;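 note: 0% = DMSO only and 100% = 100 µM cantharidin control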
# Beta apoptosis: beta cell apoptosis inhibition | INS-1E cytokine-induced death, ATP luminescence, 48 h; percent of positive-control rescue, neutral wells zero | protection from apoptosis, % (test concentration not listed) | 300,000 compounds, 0.8% hits;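 active = Every replicate reaches about 75%, or at least half do and their mean reaches it too, limit read from the data; inconclusive = At least half of replicates reach the limit but their mean does not; inactive = Under half of replicates reach the limit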;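 note: 0% = cytokine-treated negative control wells and 100% = positive control rescue; higher means more ATP so stronger rescue from cytokine killing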
# CSC inhib: blocks cancer stem cells; cancer stem cell-like cells viability, luminescence; inhibition, % at 7.5 µM; 300,000 compounds, 1.1% hits; AID 2717; in the data active = inhibition above about 75%; inconclusive = no clear call, values can overlap the other calls; tested in HMLE shEcad cells
# Calb FLC: C. albicans growth modulation with fluconazole; C. albicans CaCi-2 (fluconazole-resistant clinical isolate) + fluconazole, Alamar Blue growth, 48 h; growth inhibition, % (no concentration beside the values); 300,000 compounds, 0.57% hits; AID 1979;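 active = growth inhibition above about 58% in most replicates, limit read from the data, passing the limit was not always enough; inconclusive = exactly half the replicates above a set limit; inactive = most replicates below a set limit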;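 note: all wells also contain fluconazole at 8 µg/ml as a sub-toxic cotreatment; 0% = median of DMSO wells and 100% = median of geldanamycin control wells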
# Mdm2-MdmX inh: inhibitors of human Mdm2/MdmX interaction; SaOS-2 split-luciferase Mdm2/MdmX complementation, luminescence; inhibition, % at 8 µM; 330,000 compounds, 3% hits; AID 485346;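 active = inhibition of at least 50% at 8 µM in the primary screen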
# Target sequence (O15151 whole entry, looked up): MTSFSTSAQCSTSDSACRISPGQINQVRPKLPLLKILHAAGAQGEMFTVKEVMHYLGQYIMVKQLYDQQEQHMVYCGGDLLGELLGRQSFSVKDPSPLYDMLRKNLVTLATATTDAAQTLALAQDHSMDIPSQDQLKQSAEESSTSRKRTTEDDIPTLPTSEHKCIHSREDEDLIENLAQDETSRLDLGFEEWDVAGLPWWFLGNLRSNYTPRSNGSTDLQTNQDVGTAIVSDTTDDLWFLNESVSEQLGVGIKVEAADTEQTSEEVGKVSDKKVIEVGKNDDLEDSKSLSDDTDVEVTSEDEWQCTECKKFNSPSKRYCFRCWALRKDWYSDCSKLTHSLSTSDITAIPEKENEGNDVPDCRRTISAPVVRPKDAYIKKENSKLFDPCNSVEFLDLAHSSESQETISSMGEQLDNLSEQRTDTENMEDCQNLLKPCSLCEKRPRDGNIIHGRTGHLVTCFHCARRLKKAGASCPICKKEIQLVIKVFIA
# Target sequence (Q00987 whole entry, looked up): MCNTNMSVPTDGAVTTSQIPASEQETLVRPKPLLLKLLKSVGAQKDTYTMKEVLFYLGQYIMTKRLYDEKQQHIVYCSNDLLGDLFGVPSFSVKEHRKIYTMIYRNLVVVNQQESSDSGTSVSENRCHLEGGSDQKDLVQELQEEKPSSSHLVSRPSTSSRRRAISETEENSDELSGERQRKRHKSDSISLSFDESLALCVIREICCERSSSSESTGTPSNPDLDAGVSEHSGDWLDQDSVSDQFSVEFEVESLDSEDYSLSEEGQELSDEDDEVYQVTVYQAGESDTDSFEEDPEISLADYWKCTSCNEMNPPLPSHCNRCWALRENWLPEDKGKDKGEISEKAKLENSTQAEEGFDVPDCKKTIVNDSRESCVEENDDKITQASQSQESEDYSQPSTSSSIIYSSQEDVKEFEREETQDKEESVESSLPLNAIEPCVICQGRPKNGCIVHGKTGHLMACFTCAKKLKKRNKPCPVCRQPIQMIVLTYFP
# PP1 inh: counter-screen for PP5 inhibitors: inhibitors of human PP1-alpha | purified PP1alpha, OMFP fluorescence | 320,000 compounds, 0.9% hits | inhibition, % at 6.7 µM | AID 2235;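 active = inhibition above the mean inhibition of all tested compounds plus 3 SD, computed separately for each screening campaign, cut at about 15% in these data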
# Numbers without * were called inactive; ? = inconclusive; · = no result shown; + = active, no number. A selection: hits, their analogues and other compounds. The true share with any hit is near 4.9%.
SMILES,PP5 inh,Beta apoptosis,CSC inhib,Calb FLC,Mdm2-MdmX inh,PP1 inh
Cc1ccc(N(C)C(=O)c2ccc3c(Cl)c4c(nc3c2)CCC4)cc1C,4.3,5.2,·,-4.9,-3.0,3.3
Cn1nc([N+](=O)[O-])nc1Sc1cccc2cccnc12,-0.4,94.2*,-6.6,-1.1,4.6,-2.5
O=c1c2cccc(Cl)c2nc2n1Cc1ccccc1-2,-0.1,3.7,-9.3,7.0,-23.0,-3.0
COC(=O)[C@]1(CC(C)C)N[C@H](c2ccc(SC3CCCCC3)c(OC)c2)[C@@H]2C(=O)N(C)C(=O)[C@@H]21,5.7,-3.7,4.1,-14.8,11.1,1.9
CCc1cc2ccc(C)cc2nc1SCC(=O)c1ccc(NC(C)=O)cc1,3.7,6.7,87.4*,13.4,7.0,2.5
COC(=O)c1cc(C(=O)N2CCN(c3ncccn3)CC2)cc([N+](=O)[O-])c1,1.0,4.6,-9.9,15.7,-13.6,-0.6
Cc1cc(=O)[nH]c(SCC(=O)Nc2c(C)n(C)n(-c3ccccc3)c2=O)c1C#N,-2.5,5.2,-12.8,·,-17.5,-5.3
CCOc1ccc2nc(NC(=O)c3cccc(-c4cc5ccccc5oc4=O)c3)sc2c1,0.6,80.8*,40.5,8.8,·,1.8
COc1ccc(/C=N/NC(=O)c2cc(C34CC5CC(CC(C5)C3)C4)[nH]n2)cc1O,1.1,-4.4,96.6*,44.7,17.7,10.0
CC(=O)Nc1ccc(C(=O)NC2CCCC2)cc1,-1.0,-3.2,1.5,·,-12.0,-5.3
O=C(COc1ccc(F)cc1)Nc1cc(S(=O)(=O)N2CCCCC2)ccc1N1CCCCC1,0.2,18.0,36.7,-5.2,30.3,15.8*
OC(COC(c1ccc(F)cc1)c1ccc(F)cc1)CN1CCc2ccccc2C1 (configuration not stated),1.0,102.1*,30.5,1.9,26.9,4.7
NS(=O)(=O)c1ccc(N/N=C/c2ccccc2C(=O)O)c([N+](=O)[O-])c1,-0.6,-4.8,11.4,-2.2,9.3,2.9
O=C(Nc1cccnc1)c1cccnc1,3.7,104.9*,0.9,26.1,-9.1,-0.5
Cc1c(CCOC(=O)CC23CC4CC(CC(C4)C2)C3)sc[n+]1Cc1ccccc1,-0.3,55.8,45.5,99.8*,-4.9,-0.3
Cc1ccc(C(=O)CSC2=C(C#N)C(c3ccco3)C3=C(CC(C)(C)CC3=O)N2)cc1 (configuration not stated),1.8,6.7,97.2*,5.0,22.3,1.5
Cc1nn(-c2ccccc2)c(Cl)c1C1C(C#N)=C(N)Oc2c1c(C)nn2-c1ccccc1 (configuration not stated),1.0,·,4.9,2.8,-1.4,1.4
Cc1ccc(C(O)(C(=O)NN(C(=O)c2ccccc2)c2ccccc2)c2ccc(C)cc2)cc1,-0.8,·,7.0,10.4,-5.9,3.5
Cc1nn(-c2ccccc2)c(C)c1C(=O)Nc1nnc(-c2ccco2)o1,1.2,3.6,15.1,84.0*,2.8,4.1
Cc1cc(C)cc(Nc2c(F)c(F)c(F)c(F)c2C(=O)O)c1,0.7,0.8,·,-5.5,11.0,-1.9
Cc1ccc(S(=O)(=O)NCc2ccccc2)cc1C(=O)NCCc1ccc(S(N)(=O)=O)cc1,4.3,2.3,·,·,25.1,-1.8
CSc1nc2ccc(Cl)cc2[nH]1,1.2,3.8,0.2,-4.6,-6.2,-1.2
CCC(CO)Oc1cc(NCc2ccccc2)c2ncn(C(C)C)c2c1 (configuration not stated),·,-10.7,·,·,9.2,·
CCn1c(SCC(=O)N2CCOCC2)nc2c([nH]c3ccccc32)c1=O,-0.5,-6.0,-15.2,1.7,19.0,-2.5
FC(F)(F)c1cc(-c2ccc(Cl)cc2)nc(NCc2cccnc2)n1,6.0,5.9,77.0*,0.8,15.7,0.7
SMILES,PP5 inh,Beta apoptosis,CSC inhib,Calb FLC,Mdm2-MdmX inh,PP1 inh
CCC(CNc1cc(OC)cc2cccnc12)NC1CCCCC1 (configuration not stated),7.5,101.4*,27.1,-13.1,·,6.5
COc1ccc(CCNC(=O)C(=O)NCc2cccs2)cc1OC,0.5,-9.3,-14.4,8.7,8.3,-6.1
COc1ccc(-c2csc(-c3ccccc3)n2)c(OC)c1,0.6,·,10.6,98.7*,-363.4,-0.1
O=C(NNc1ccccc1)C(=O)NNS(=O)(=O)c1ccc([N+](=O)[O-])cc1,1.2,-1.3,92.5*,-19.9,-1.5,-1.6
CCc1nnc(NC(=O)CSc2nnc3c(n2)[nH]c2ccccc23)s1,2.0,-0.6,-26.3,10.4,14.7,-2.5
Cc1ccc(C2C3=C(CC(C)(C)CC3=O)N=C3c4ccccc4C(=O)C32)cc1 (configuration not stated),0.6,21.4,7.6,84.8*,36.3,2.3
O=C(Nc1ccc(OCc2ccccc2Cl)cc1)c1cccnc1,2.6,36.0,61.0,114.2*,23.9,9.6
COc1ccc(-c2ccc(SC)nn2)cc1,-1.6,60.4,80.0*,0.7,-29.0,-0.4
COc1cccc(CN(C(=O)c2cc3ccccc3oc2=O)C2CC2)c1,-2.7,-1.4,-7.1,89.9*,-9.5,-0.7
CCN=C1S/C(=C\c2cn(CC(=O)NCc3ccco3)c3ccccc23)C(=O)N1CC,1.6,6.0,·,-2.1,32.8,15.3*
Cc1cc(C)nc(N/N=C/c2ccccc2OCc2ccc(Br)cc2)n1,0.7,-5.9,6.6,-9.3,-28.8,1.7
CSc1ccc(C2c3[nH]c4ccccc4c3CCN2C(=O)c2ccnn2C)cc1 (configuration not stated),1.3,-2.0,28.3,92.3*,-20.7,-1.8
O=S(=O)(c1ccccc1)c1cnc(-c2ccccc2)nc1N1CCCC1,1.2,11.4,5.6,0.7,2.1,2.9
CC(C)COC(=O)c1ccc2c(c1O)C(=O)c1ccccc1C2=O,2.0,85.2*,21.1,-4.4,-29.9,-1.6
Cc1ccc(-c2csc(-c3c[nH]c4ccccc34)n2)c(C)c1,4.5,0.6,99.3*,-20.6,-12.6,-1.4
COC(=O)CSc1nc(N)c2c3c(sc2n1)C(c1ccccc1)SC(c1ccccc1)C3 (configuration not stated),2.6,69.4,+,2.6,35.5,7.3
CN(CC(=O)Nc1c(Cl)cccc1Cl)C(=O)c1cc(-c2cccs2)nn1-c1ccccc1,-0.7,-1.9,·,5.6,11.3,0.1
Cc1cccc(-c2ncc(CN3CCN(CCC(C)C)C(CCO)C3)cn2)c1 (configuration not stated),1.1,3.6,34.8,-5.1,16.7,-2.2

# Bioassay records (PubChem)
